From PubChem BioAssay (Tox21)
Inconclusive results are not listed. Values without a mark were called inactive. Active and inactive are the calls of the source. Calls follow the shape of the dose curve; as a rule, active = well fitted cell-killing curve with a large enough effect in the repeat runs; inconclusive = weak or mixed curves, or effect the other way; inactive = flat fitted curve, though single readings scatter.

Assay: Human pregnane X receptor (PXR) small molecule agonists, qHTS cell viability counter screen (AID 1346977); also: nearly all actives have a fitted effect of over 50% in size
Conditions: PXR-Luc HepG2 viability, CellTiter-Fluor, 24 h; series mostly up to 92.4 µM
Description: U.S. Tox21 Program National Center for Advancing Translational Sciences [NCATS] NIH Chemical Genomics Center [NCGC] U.S. Environmental Protection Agency [EPA] National Institutes of Environmental Health Sciences [NIEHS] National Toxicology Program [NTP] U.S. Food and Drug Administration [FDA] Tox21 Assay Overview: The human pregnane X receptor (hPXR) regulates the expression of several drug metabolizing enzymes and induction of these proteins is a major mechanism for developing drug resistance in cancer. One such key enzyme catalyzing the drug metabolism is cytochrome P450 3A4 (CYP3A4). Changes in CYP3A4 expression affect drug metabolism, thereby reducing the therapeutic efficacy and altering toxicological response to a drug and which finally causes adverse drug interaction. To screen Tox21 libraries for compounds that activate hPXR-mediated CYP3A4 gene expression, PXR-Luc HepG2 cells were used. Also cytotoxicity of the compounds was tested in parallel by measuring the cell viability using CellTiter-Fluor assay system in the same wells.
Tox21 Assay Protocol Summary: PXR-Luc HepG2 cells were dispensed at 2,000 per well in 5uL of assay medium containing 5% charcoal-stripped FBS into white solid bottom 1536-well plates (Corning Life Sciences, Corning, NY) using a Multidrop Combi (Thermo Scientific, Waltham, MA) dispenser. The assay plates were incubated at 37 C and 5% CO2 for 5hr, and then 23nL of compounds dissolved in DMSO and positive control were transferred using a Pintool station (Wako, San Diego, CA). The assay plates were incubated at 37C and 5% CO2 for 24hr. For cytotoxicity read, after 23hr incubation at 37C, 1uL CellTiter-Fluor reagent (Promega Corporation, Madison, WI) was added to each well of the assay plates using Flying Reagent Dispenser (FRD, Aurora Discovery, San Diego, CA). After 1hr incubation at 37C and 5% CO2, the fluorescence signal was quantified using a ViewLux plate reader (PerkinElmer, Shelton, CT).
% is scaled to controls: 0 for no effect and ±100 for the full control effect.

SMILES | outcome | activity change, negative = cytotoxicity
C=CCCCCCCCCC(=O)OCCCC | inactive | 
C/C=C(\C)C(=O)OCCc1ccccc1 | inactive | 
NCc1ccc(S(N)(=O)=O)cc1 | inactive | 
COC(=O)CCCCC(CCSS/C(CCO)=C(\C)N(C=O)Cc1cnc(C)nc1N)SC(C)=O (stereo not given) | inactive | 
CC(=O)OC(C)=O | inactive | 
O=C(NCN1CCOCC1)c1cnccn1 | inactive | 
CC1(C)[C@H]2CC[C@](C)(C2)[C@H]1O | inactive | 
C#CCN[C@@H]1CCc2ccccc21 | inactive | 
CC1OCCC1=O (stereo not given) | inactive | 
CN(C)CCCO[C@@H]1[C@H]2OC(C)(C)O[C@H]2O[C@@H]1C(O)CO (stereo not given in full) | inactive | 
CCCC(=O)OCCC(C)CCC=C(C)C (stereo not given) | inactive | 
CC(=O)OCC(=O)Nc1cc(C#N)cc(NC(=O)COC(C)=O)c1Cl | inactive | 
CCCCCc1cccc(=O)o1 | inactive | 
CCCc1ccc(O)cc1 | inactive | 
CC(=O)Nc1ccc(OC(=O)c2ccccc2OC(C)=O)cc1 | inactive | 
CN1CCOC(c2ccccc2)c2ccccc2C1 (stereo not given) | inactive | 
CCn1cc(C(=O)O)c(=O)c2cnc(N3CCCC3)nc21 |  | -1.63% [at 8.39 µM]
Fc1ccccc1 | inactive | 
CN(C)CC/C=C1/c2ccccc2COc2ccc(CC(=O)O)cc21 | inactive | 
CC(=O)CCC1=C(C)CCCC1(C)C | inactive | 

SMILES | outcome | activity change, negative = cytotoxicity
CC/C=C\CCOC(=O)c1ccccc1O | inactive | 
CCO | inactive | 
COc1ccc2c(c1)c1c3n2CCN(C)C3=NCC1 | inactive | 
CC(C)(CO)C(O)C(=O)NCCCO (stereo not given) | inactive | 
O=C(CN1CCNCC1)NC1CCCCC1 | inactive | 
CCCC(CC)c1ccccc1 (stereo not given) | inactive | 
COC(=O)/C=C\C(=O)O | inactive | 
CCO[Si](CC)(OCC)OCC | inactive | 
CCCCCCCCCCCCCBr | inactive | 
Cc1c(C(=O)c2c[nH]n(C)c2=O)ccc(S(C)(=O)=O)c1C1=NOCC1 | inactive | 
O=C(CCCCC(=O)Nc1c(I)cc(I)c(C(=O)O)c1I)Nc1c(I)cc(I)c(C(=O)O)c1I | inactive | 
CC(O)CC(C)O (stereo not given) | inactive | 
CO[Si](CCCn1c(=O)n(CCC[Si](OC)(OC)OC)c(=O)n(CCC[Si](OC)(OC)OC)c1=O)(OC)OC | inactive | 
CC(Oc1cc(Cl)ccc1Cl)C(=O)O (stereo not given) | inactive | 
CO[C@@]1(NC(=O)Cc2cccs2)C(=O)N2C(C(=O)O)=C(COC(N)=O)CS[C@@H]21 | inactive | 
CCC(C(=O)OCCN1CCOC(c2ccccc2)C1C)c1ccccc1 (stereo not given) | inactive | 
CC(C)=CCC[C@@](C)(O)[C@H]1CC=C(C)CC1 | inactive | 
CCCSSCCC | inactive | 
Cc1cc(C)c(C(=O)O)c(C)c1 | inactive | 
OC[C@H]1O[C@@H](O[C@@H]2[C@@H](CO)O[C@](O)(CO)[C@H]2O)[C@H](O)[C@@H](O)[C@H]1O | inactive | 
